The results in this text go back to PubChem BioAssay AID620 (Sanford-Burnham Center for Chemical Genomics, 2007).

Screen size: about 87,000 compounds; about 360 (0.41%) were called active. No stated cut-off is given here; in the data, active means cytotoxicity above about 50%; inactive means the rest. The list comes from a sample in which actives are over-represented; it also holds similar structures and randomly drawn compounds.

The nature of the assay: cytotoxicity in HT1080 fibrosarcoma cells, cell-based, fluorescence readout (AID 620).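 Further: cells exposed to compound overnight then 4 h with Alamar Blue; 0% = vehicle DMSO and 100% = killing control.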 The conditions noted are these: HT1080 viability, at 10 µM, hits give high values.
Turning to `Cc1ccc(NC(=O)CN(C)c2ccc(S(=O)(=O)N3CCN(C)CC3)cn2)cc1`, the cytotoxicity is -4.8% (inactive).

On to `CSC1=Nc2sc3c(c2C2=NCCN12)CCCC3`, for which the cytotoxicity was 7.2% (inactive).

For the compound `COc1ccc(C2=Nn3c(nnc3-c3ccncc3)SC2)cc1`, the cytotoxicity is -6.8% (inactive).

Regarding `O=C(c1ccco1)N1CCN(C(=O)N2c3ccccc3Sc3ccccc32)CC1`, the cytotoxicity is 60.9% (active).

Turning to `Cc1c(NC(=O)CSc2nc3ccccc3n2C)c(=O)n(-c2ccccc2)n1C`, the cytotoxicity is 2.7% (inactive).

Consider `CCOC(=O)c1[nH]c(C)c(C(=O)Nc2cc(OC)ccc2OC)c1C`, for which the cytotoxicity is 58% (active).

As to `COC(=O)CN1C(=O)C2(C(C#N)=C(N)Oc3c2c(C)nn3-c2ccccc2)c2ccccc21` (centres undefined), the cytotoxicity was -65.1% (inactive).

As to `CC(CN1c2ccccc2Sc2ccccc21)N(C)C` (centres undefined), the cytotoxicity is 11.7% (inactive).

For `C=CCOn1c(C)c(C(C)=O)c2c3nonc3ccc21`, the cytotoxicity was 2.2% (inactive).

Turning to `COC(=O)C1=[N+]([O-])OC(C(=O)OC)C1c1c[nH]c2ccccc12` (centres undefined), the cytotoxicity was 41.5% (inactive).

In the case of `CNS(=O)(=O)c1ccc(Oc2ccc(S(=O)(=O)NC)cc2)cc1`, the cytotoxicity was -5.5% (inactive).

Turning to `Cc1cc(NCCO)nc(-n2nc(C)cc2C)n1`, the cytotoxicity was -5.5% (inactive).

With `CNC(=O)[C@@]1(C)C=C[C@@H](Cc2ccccc2)N1C(=O)OC`, the cytotoxicity is -1% (inactive).

For the compound `COc1ccccc1NS(=O)(=O)c1cc(Cl)ccc1OC`, the cytotoxicity is 16.4% (inactive).

On to `CC(CCc1ccccc1)NC(=O)CSc1nnnn1C` (centres undefined), for which the cytotoxicity is 9.7% (inactive).

As for `CCc1cc(=O)oc2cc(OCC(=O)N(CC)CC)c(Cl)cc12`, the cytotoxicity was 2.2% (inactive).

Turning to `CSc1nc(NCC(C)C)nc(N2CCOCC2)n1`, the cytotoxicity is 1% (inactive).

Take `CCOC(=O)CSC1=C(C#N)C(c2ccc(C)s2)CC(=O)N1` (centres undefined): the cytotoxicity is 58% (active).

As to `Cc1cccc2cc(C#N)c(SCC(=O)N3CC(=O)Nc4ccccc43)nc12`, the cytotoxicity is 62.5% (active).

As for `CCOC(=O)c1[nH]c(C)c(C(=O)Nc2ccc(C)c(C)c2)c1C`, the cytotoxicity was -11.9% (inactive).

Take `CC(=O)n1nc(-c2ccccc2)nc1NCc1ccc(F)cc1`: the cytotoxicity is -1.3% (inactive).

As to `CCOC(=O)c1[nH]c(C)c(C(=O)Nc2ccc(C)cc2C)c1C`, the cytotoxicity is 52.7% (active).

Turning to `CCCCS(=O)(=O)/C=C/[C@H]1[C@H](S(=O)(=O)CCCC)[C@H]2C=C[C@@H]1C2`, the cytotoxicity was 0.3% (inactive).

Regarding `O=C(COc1ccc(S(=O)(=O)Nc2ccccc2)cc1)N1CCOCC1`, the cytotoxicity is -4.7% (inactive).

With `O=C(O)CCC(=O)c1c[nH]c2ccccc12`, the cytotoxicity was -4.6% (inactive).

`CCOC(=O)c1cn(CC(=O)Nc2ccc(C)cc2)nn1`: the cytotoxicity was -1.5% (inactive).

In the case of `COC(=O)c1ccc(Cl)c(NS(=O)(=O)c2ccc3c(c2)OCCO3)c1`, the cytotoxicity is 35.5% (inactive).

On to `CCOC(=O)c1ccc(NC(=O)CC2C(=O)N(c3ccc(F)cc3)C(=O)N2CCC(C)C)cc1` (centres undefined), for which the cytotoxicity was 4.5% (inactive).

In the case of `COc1ccc(-c2cn3ccccc3n2)cc1OC`, the cytotoxicity is 14.9% (inactive).
